# An excerpt weighted towards active compounds, which were near 19% of everything screened.
# AMA1-RON2 inh = inhibitors of Plasmodium falciparum AMA1-RON2 interaction | AlphaScreen AMA1-biotinylated RON2 peptide binding | Potency, µM (highest dose often 58.2 µM), inactives show top-dose activity change, negative = inhibition, usual class: inhibitors | hit rate 0.2% among 360,000;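 also: potency is read from the fitted curve at half-maximal effect; 0% = vehicle wells and -100% = peptide control; nearly all actives have a fitted effect of over 45% in size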
#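 AMA1 (3D7) with his tag at 25 nM final met compounds first, then biotinylated RON2 peptide at 25 nM; detection used donor plus acceptor beads, 10 µg/mL apiece, read by AlphaScreen after 30 min at room temperature.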
# Pf growth 96h = inhibits malaria parasite growth, 96 h; P. falciparum luciferase reporter growth, 96 h; Potency, µM (top dose mostly 28.7 µM), inactives show top-dose activity change, negative = inhibition, hits mostly inhibitors; hit rate 6.9% among 320,000; AID 504834; also: potency is read from the fitted curve at half-maximal effect; % is scaled to controls: 0 for no effect and ±100 for the full control effect
#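 Two-generation exposure (96 h) targets delayed-death phenotype. Reporter parasites carrying integrated firefly luciferase, in red cells at 2% hematocrit and 0.05% parasitemia final, kept at 37 C, 5% CO2; luminescence loss indicates inhibition.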
# Pf growth 48h = P. falciparum growth inhibition at 48 hours (one generation) | P. falciparum luciferase growth in erythrocytes, 48 h | Potency, µM (titrated, usually from 28.7 µM), for the others: at the top dose activity change, negative = inhibition, usual class: inhibitors | hit rate 5.9% among 310,000 | AID 504832; also: potency is read from the fitted curve at half-maximal effect; % is scaled to controls: 0 for no effect and ±100 for the full control effect
#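 Erythrocytes infected with P. falciparum carrying an integrated firefly luciferase reporter (2% hematocrit, 0.1% parasitemia final) were exposed to compounds in RPMI 1640 with 0.5% Albumax at 37 C, 5% CO2. Growth inhibition was scored as reduced luminescence.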
# CHX counter = affects cycloheximide protein synthesis inhibition readout, counter-screen; cell reporter, cycloheximide protein synthesis inhibition counterscreen; max response, %; hit rate 12% among 300,000; AID 2314; in the data active = max response mostly above about 13%, no sharp cut-off; inactive = mostly below about 14%; also: read at 38.3 µM for the half of the compounds with a filed dose; 0% is about no effect
# Shiga toxin inh = blocks Shiga toxin action in Vero cells; inhibition, % at 38.7 µM; hit rate 9.2% among 290,000; Vero cells, Shiga toxin protein synthesis inhibition reporter; AID 2315; in the data active = inhibition mostly above about 28%, no sharp cut-off; inactive = mostly below about 43%; also: 0% is about no effect
# SARS PLP yeast = SARS-CoV PLP inhibition in yeast | S. cerevisiae expressing SARS-CoV PLpro, growth rescue | hit rate 0.19% among 330,000 | Potency, µM (doses to about 32.9 µM), without a hit: at the highest dose activity, positive = growth rescue, usual class: activators; calls by dose curve; also: potency is read from the fitted curve at half-maximal effect; 0% is about no effect; nearly all actives have a fitted effect of over 55% in size
# An asterisk follows results filed as active; i = inactive; ? = inconclusive; . = no result shown; [ ] = remark or other dose. Unless noted, calls follow the shape of the dose curve; as a rule, active = well fitted curve in the direction sought with a large enough effect; inconclusive = small, poorly fitted or top-dose-only effect, or another doubt; inactive = no such curve, though single readings can be large; an effect the other way counts as inactive or inconclusive.
SMILES,AMA1-RON2 inh,Pf growth 96h,Pf growth 48h,CHX counter,Shiga toxin inh,SARS PLP yeast
O=C(C[n+]1cccc(CNC(=O)c2ccc(OC(F)F)cc2)c1)c1ccccc1,39.7%,?,-6.4%,-3.6,-5.6,0.5%
O=C(Cn1cc(C(F)(F)F)ccc1=O)Nc1ccccc1,5.2%,71.8%,55.8%,11.6*,43.6*,-0.6%
CC1=C(C(=O)OC2CCCCC2)C(c2ccc(C)o2)C2=C(CC(C)(C)CC2=O)N1 (centres undefined),15.2%,-18.3%,11.7µM*,-1.9,-15.5,-0.9%
CCCC(=O)NC(c1ccccc1OC)c1ccc2cccnc2c1O (centres undefined),-21.0%,?,1.65µM*,1.2,-14.3,-3.1%
CCOc1ccccc1OCCCOc1ccc(C)cc1Cl,117.4%,-1.2%,3.4%,23.1*,61.5*,-16.6%
CCc1nc2c(OCc3cccc(OC)c3)cccn2c1N(C)C(=O)c1ccccc1F,-2.4%,.,.,.,.,.
O=C(CCc1nc2ccccc2c(=O)[nH]1)Nc1ccc(F)cc1,-2.7%,21.3%,23.5%,-0.6,-33.4,-11.0%
O=C(CSc1ncccn1)Nc1ccc2c(c1)CCC2,-6.3%,82.7%,65.1%,36.4*,128.5*,2.4%
Cc1cc(C(=O)COC(=O)c2cccc(S(=O)(=O)N(C)C)c2)c(C)n1CC1CCCO1 (centres undefined),-6.6%,71.6%,49.3%,.,.,7.1%
Cn1ncc(Cl)c1C(=O)Nc1ccc2c(c1)CCC2,7.9%,12.9%,17.2%,43.7*,76.6*,-1.3%
CCC1=Nc2cc(C(=O)N3CCC4(CC3)OCCO4)ccc2Sc2ccc(C)cc21,-4.1%,-25.7%,10.4µM*,3.5,-2.1,-1.6%
Cc1c(Cl)cccc1NC(=S)NCC(C)C,-9.9%,3.29µM*,?,-4.8,-10.9,?
COC(=O)[C@H](CC(C)C)NC(=O)CC[C@H]1O[C@@H](n2ccc(=O)[nH]c2=O)[C@H](O)[C@@H]1O,0.0%,.,.,.,.,.
COC(=O)c1sccc1NC(=O)Nc1ccc(C)cc1,-8.8%,2.0%,190.4%,45.5*,86.5*,-10.5%
CNc1ccccc1-n1ccc(-c2ccccc2)n1,?,.,39.0%,35.6*,86.5*,-18.3%
O=C(O)c1ccccc1-c1noc(-c2ccccc2F)n1,.,?,?,.,.,-0.1%
CCc1nnc(SCc2ccc([N+](=O)[O-])cc2)nc1CC,12.3%,.,.,.,.,.
Cn1c(CN2CCCC(C(=O)c3ccc4c(c3)OCO4)C2)nc2ccccc21 (centres undefined),47.2%,9.28µM*,?,4.9,0.6,0.5%
O=C(CSc1ccccc1)N1CCCC(N2CCN(c3ccc(F)cc3)CC2)C1 (centres undefined),-6.2%,10.9%,?,13.7,1.8,0.8%
O=C(NCc1ccccc1F)c1ccc(S(=O)(=O)N2CCCCCC2)cc1,-5.5%,?,?,.,.,3.8%
COc1ccc(Nc2nnc(-c3ccncc3)s2)cc1Cl,8.1%,?,6.7%,48.9*,70.8*,-1.7%
COc1ccc(NC(=O)Nc2cnccn2)cc1OC,1.3%,8.9%,-3.7%,6.4,9.2,3.2%
CCOC(=O)N1CCN(C(=O)c2ccc3oc(CCCc4ccccc4)nc3c2)CC1,-6.0%,10.4µM*,-6.0%,39.3*,80.5*,.
COc1ccc(-n2c(C)cc(-c3csc(N)n3)c2C)cc1,-21.6%,?,13.1µM*,0.0,13.3,16.7%
CCOc1ccc(-c2cc(C(=O)NCc3cc(OC)cc(OC)c3)[nH]n2)c(C)c1,-11.4%,.,.,.,.,.
SMILES,AMA1-RON2 inh,Pf growth 96h,Pf growth 48h,CHX counter,Shiga toxin inh,SARS PLP yeast
CSc1nc(N)nc(SCC(=O)C(C)(C)C)c1C#N,1.7%,?,.,21.9,21.7,-0.2%
COC(=O)c1cn(NC(=O)c2cccnc2)c(=O)c2ccccc12,-5.1%,?,10.2%,-5.0,-4.5,-1.2%
Cc1ccc(S(=O)(=O)N2C[C@]3(O)C[C@@H]4C(=O)N(c5ccccc5)C(=O)[C@@H]4C[C@]3(OC(=O)Nc3cccs3)C2)cc1,-15.1%,.,.,.,.,.
O=C(c1ccccc1)N1N=C(c2ccccc2)CC1c1cccs1 (centres undefined),-8.1%,?,?,9.5,-14.2,-3.3%
C=CCNc1nc(-c2ccccc2)nc(-n2ccnc2)n1,0.9%,?,13.1µM*,0.8,-8.0,-6.8%
COCCN(C)C(=O)CC1C(=O)NCCN1CC(c1ccccc1)c1ccccc1 (centres undefined),8.9%,?,-4.4%,0.7,-3.7,5.6%
O=C(c1cccnc1)N1CCC(Oc2ccc(C(=O)N3CCCC(O)C3)cc2)CC1 (centres undefined),5.0%,?,0.0%,-2.8,-11.6,0.5%
O=C(CSCc1ccccc1)Nc1ccc2c(c1)OCO2,-1.8%,.,262.6%,38.8*,114.6*,3.5%
CC1(C(=O)Nc2cccc3cccnc23)CCN1Cc1ccccc1OC(F)F (centres undefined),85.0%,.,.,.,.,.
Cc1ccc(Cn2ccc(-c3cnc(-c4ccccc4)s3)n2)cc1,23.4%,105.2%,.,29.6*,68.7*,7.7%
Cc1ccccc1C=Nc1ccccc1C(N)=O,-15.5%,10.5%,0.7%,-2.3,2.3,20.8%
Cc1ccc(N2C(=O)CSC2c2cccnc2)c(Cl)c1 (centres undefined),7.0%,?,?,16.2,5.0,-7.0%
CCCCOc1ccc(C(=O)Nc2cc(C)c(OCC(=O)N3CCOCC3)c(C)c2)cc1,-7.1%,21.8%,35.6%,21.9*,11.3,-11.0%
Cc1ccc(N2C(=O)C3C(C2=O)N2C(c4cccs4)C4C(=O)N(c5ccc(C)cc5)C(=O)C4N2C3c2cccs2)cc1 (centres undefined),5.4%[11.6 µM],1.85µM*,?,-3.2,-2.3,15.6%
CC(C)(C)c1ccc(O)c(N=Cc2cc(Br)ccc2O)c1,32.8%,25.9%,10.4µM*,20.1*,30.6*,-0.7%
COC1=C(Nc2ccccc2)C(=O)c2ccccc2C1=O,10µM*,1.85µM*,5.86µM*,18.6*,23.0*,7.3%
CCN1C(=O)[C@H]2[C@@H](c3ccc(-c4cccc(Cl)c4)c(OC)c3)N[C@@](CC(C)C)(C(=O)OC)[C@H]2C1=O,-11.3%,0.233µM*,0.329µM*,.,.,0.5%
CCN1C(=O)CS/C1=N\S(=O)(=O)c1ccccc1,-11.6%,48.0%,-23.9%,-1.6,3.3,-0.3%
O=C(c1ccc(F)cc1)n1ccc(-c2cnc(-c3ccccc3)s2)n1,5.5%,340.2%,.,41.5*,73.4*,-15.9%
CCCN(C)C1CN(Cc2cn(Cc3ccc(F)cc3)nn2)S(=O)(=O)C1 (centres undefined),1.2%,.,.,.,.,.
Cc1c(C(=O)NCc2ccc(F)cc2)sc(=O)n1Cc1ccc(C(=O)c2ccccc2)cc1,-0.7%,.,.,.,.,.
CCOC(=O)c1[nH]c(C)c(C(=O)/C=C/c2ccc(C(=O)O)cc2)c1C,-0.2%,?,11.7µM*,-1.3,2.4,18.9%
Cc1ccc(-c2csc(C(O)c3ccc(F)c(F)c3)n2)cc1C (centres undefined),15.0%,.,.,.,.,.
Cc1nc2ncnn2c(C)c1CCC(=O)NCCC1=CCCCC1,-3.6%,?,?,1.9,0.7,-3.0%
Cc1ccc(S(=O)(=O)N2CCN(c3nc(C)nc4sc(C)c(C)c34)CC2)cc1,.,-13.0%,23.5%,3.7,-5.1,0.4%
CC(=N[C@@H]1CCCC[C@H]1N=C(C)c1ccccc1O)c1ccccc1O,50.8%,65.3%,23.6%,7.4,8.2,25.2%
COc1cc(C)ccc1S(=O)(=O)NC(=O)C1(C)CCN1C(=O)c1ccc(C(F)(F)F)nc1C (centres undefined),-3.6%,.,.,.,.,.

# Screening results deposited in PubChem by National Center for Advancing Translational Sciences (NCATS).
